Experimental findings from PubChem BioAssay AID1058 (Emory University Molecular Libraries Screening Center, 2008) are described below.

Measured potencies and affinities stand elsewhere. Active and inactive are the calls of the source.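 The calls were made as follows: active = fitted IC50 of 30 µM or less, with percent of control binding at that IC50 of 60 or less; inactive = the rest.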

This experiment concerns the target Mothers against decapentaplegic homolog 3 (Homo sapiens) (UniProt P84022). Kind of experiment: blockers of Smad3 complex formation in lysate – cell lysate, secondary confirmation, chemiluminescent ELISA, HEK293 lysate, dose response (AID 1058).

Sequence of Mothers against decapentaplegic homolog 3 (Homo sapiens) (P84022 whole entry, looked up): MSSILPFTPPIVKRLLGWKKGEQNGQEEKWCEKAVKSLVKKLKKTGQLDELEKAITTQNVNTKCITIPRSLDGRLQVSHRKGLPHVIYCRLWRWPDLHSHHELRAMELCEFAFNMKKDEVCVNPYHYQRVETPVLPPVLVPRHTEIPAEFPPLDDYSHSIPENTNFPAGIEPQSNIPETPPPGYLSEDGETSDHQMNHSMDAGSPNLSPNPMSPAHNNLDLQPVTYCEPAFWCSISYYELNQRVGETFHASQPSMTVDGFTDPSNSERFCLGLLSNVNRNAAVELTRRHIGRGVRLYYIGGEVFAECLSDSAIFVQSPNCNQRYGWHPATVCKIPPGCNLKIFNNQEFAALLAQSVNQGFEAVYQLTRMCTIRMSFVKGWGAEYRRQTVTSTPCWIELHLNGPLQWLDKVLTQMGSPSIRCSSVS

With `Oc1cc2c(cc1C(c1ccc(F)cc1)N1CCOCC1)OCO2` (stereo unspecified), the compound was called inactive.
